Test results as given in PubChem BioAssay AID492949 (National Center for Advancing Translational Sciences (NCATS), 2010).
Records with an inconclusive call do not appear. Activity calls are given as the source filed them. Calls come from the whole dose curve; as a rule, active = well fitted activation curve with a large enough effect; inconclusive = small, poorly fitted or top-dose-only effect; inactive = no such curve, though single readings can be large or run the other way.
Note: nearly all actives have a fitted effect of over 60% in size.
Potency is the fitted concentration of half-maximal effect.

Each molecule was assayed against Relaxin receptor 1 (Homo sapiens) (UniProt Q9HBX9) (assay: qHTS Assay for Agonists of the Relaxin Receptor RXFP1: THP1 Hit Validation). Details: THP1-RXFP1 cells, cAMP TR-FRET, 30 min; series mostly up to 115 µM.
Chain of Relaxin receptor 1 (Homo sapiens) (Q9HBX9 whole entry, looked up): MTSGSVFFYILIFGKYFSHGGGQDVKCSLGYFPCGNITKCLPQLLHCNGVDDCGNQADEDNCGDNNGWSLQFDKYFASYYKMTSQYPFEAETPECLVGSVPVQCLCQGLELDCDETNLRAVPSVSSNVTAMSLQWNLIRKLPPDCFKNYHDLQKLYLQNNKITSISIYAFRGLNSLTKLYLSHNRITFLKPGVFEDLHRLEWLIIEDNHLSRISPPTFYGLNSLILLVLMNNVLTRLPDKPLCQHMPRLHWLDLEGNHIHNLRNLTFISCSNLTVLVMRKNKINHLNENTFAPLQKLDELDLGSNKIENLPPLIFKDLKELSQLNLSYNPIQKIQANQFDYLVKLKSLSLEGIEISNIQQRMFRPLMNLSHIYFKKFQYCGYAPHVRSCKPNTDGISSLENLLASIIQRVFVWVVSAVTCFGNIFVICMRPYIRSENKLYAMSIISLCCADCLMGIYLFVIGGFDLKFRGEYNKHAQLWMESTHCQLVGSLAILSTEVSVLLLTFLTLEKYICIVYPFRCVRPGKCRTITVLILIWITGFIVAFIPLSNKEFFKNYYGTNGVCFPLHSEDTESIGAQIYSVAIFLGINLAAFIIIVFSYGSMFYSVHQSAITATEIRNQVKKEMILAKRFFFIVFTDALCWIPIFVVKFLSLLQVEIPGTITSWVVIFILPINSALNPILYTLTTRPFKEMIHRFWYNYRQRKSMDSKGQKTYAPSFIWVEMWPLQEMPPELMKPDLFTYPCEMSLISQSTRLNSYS
Method in brief: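 THP1 cells stably expressing RXFP1, treated 30 min at 37 C with compounds alongside PDE4 inhibitor Ro 20174. cAMP read by HTRF TR-FRET after lysis; normalized to buffer and 29 nM porcine relaxin; EC50 from Hill fits.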
In the case of CCN(CC)CCCN1C=C2C(=O)C(C)(OC(=O)C3CCCC3)C(=O)C=C2C=C1c1ccsc1 (stereo unspecified), the Potency is reported as “inactive”.
O=C(O)c1cc(-c2ccc(Br)s2)nc2ccccc12 was tested, and the Potency was 3.08 µM (active).
In the case of O=C(O)CCSc1ccc2ccccc2n1, the Potency is reported as 19.4 µM (active).
With O=C(Nc1ccccc1C(=O)NCc1ccco1)c1ccco1 the Potency was “inactive”.
For CC(C)n1c(SCC(=O)N2CCN(C(=O)c3ccco3)CC2)nc2c1c(=O)n(C)c(=O)n2C, the Potency was 6.9 µM (active).
In the case of CCOC(=O)CCCCC(=O)c1[nH]c(=O)[nH]c1CSc1nnc2c3cc(Br)ccc3n(C)c2n1, the Potency is reported as 8.68 µM (active).
CCC1(C)Cc2c(sc3c2c2ncnn2c2nnc(SCC(=O)NCc4ccco4)n32)CO1 (stereo unspecified) was tested, and the Potency was 11 µM (active).
With O=[N+]([O-])c1cc2c(c(CSc3nnc4ccccn34)c1)OCOC2 the Potency was 13.8 µM (active).
O=C(O)c1ccc(CN2C(=O)c3ccc(C(=O)O)cc3C2=O)cc1 was tested, and the Potency was “inactive”.
With CCOC(=O)CNC(=O)CSc1ccc2nnc(-c3cccnc3)n2n1 the Potency was “inactive”.
In the case of O=C(Nc1ccccc1C(=O)N1CCCCC1)c1ccco1, the Potency is reported as “inactive”.
With CCc1ccc(-c2nc3ccc(Br)cc3c(C(=O)O)c2C)s1 the Potency was 6.15 µM (active).
CC1CCN(S(=O)(=O)c2ccc3nc(N4CCN(c5ccccc5)CC4)ccc3c2)CC1 was tested, and the Potency was 15.4 µM (active).
For NC(=S)c1cc2ccc(O)cc2oc1=O, the Potency was 4.88 µM (active).
O=C(Cn1cnc2c(nnn2-c2ccc(F)cc2)c1=O)NCC1CCCO1 (stereo unspecified) was tested, and the Potency was 8.7 µM (active).
COC(=O)[C@@H]1C[C@@]2(O)[C@H](O)[C@H](O)[C@H](O)C[C@H]2N1Cc1cc(F)ccc1F was tested, and the Potency was “inactive”.
